CF NFkB inh = inhibitors of PAF-induced NF-kB signaling, primary screen, cell-based, GFP fluorescence, uHTS; KKLEB NF-kB-GFP reporter, GFP fluorescence overnight; inhibition, % at 5 µM; hit rate 0.86% among 360,000; AID 588850, 2011;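 active = at least 50% inhibition at 5 µM, scaled per plate between neutral and stimulator controls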;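 also: PAF is a Pseudomonas aeruginosa culture filtrate used as stimulus; plate controls were PAF-stimulated DMSO wells for no effect and unstimulated DMSO wells for full effect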
LGR2 antag = inhibitors of bursicon-induced LGR2 CRE-luciferase signal, primary screen, cell-based, HEK293, CRE-luciferase reporter, bursicon stimulation. Drosophila bursicon receptor LGR2 (rickets). bursicon-stimulated, 4 h. inhibition, % at 9.99 µM. hit rate 0.35% among 380,000. AID 720647, 2013;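 active = drop in luminescence signal, shown as inhibition above about 50% in the replicate tests, limit read from the data, passing the limit was not always enough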;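 also: agonist challenge used bursicon conditioned medium at about half maximal strength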
Shn3 inh set2 = reduction of Shn3 3'UTR firefly luciferase signal, primary screen, Schnurri-3 inhibitor project, cell-based, Clone20 osteoblasts, set 2; hit rate 0.52% among 360,000; AID 588674, 2011; Clone20 osteoblast Shn3 3'UTR firefly luciferase, 24 h; inhibition, % at 12.5 µM;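 active = mean inhibition of at least 75% with every replicate also reaching 75%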;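 also: 0% = median of neutral control wells and 100% = pilot-screen positive control compound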
PAX8 inh HTS = inhibitors of PAX8-driven TPO luciferase reporter, primary screen, RMG-I cells, single concentration; SteadyGlo, 24 h; hit rate 1.2% among 360,000; inhibition, % at 12.6 µM;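 active = mean replicate inhibition at least 60% with every replicate also reaching 60%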;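 also: luciferase light reporting Pax8 driven TPO promoter activity; plate controls were median of neutral control wells for no effect and mitoxantrone controls for full effect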
KKLEB cytotox = cytotoxicity in KKLEB CF airway cells, primary screen, cytotoxicity control for CF NF-kB inhibitor project, cell-based, uHTS, fluorescence assay plates; activity change (cytotoxicity), % at 5 µM; KKLEB CF airway cells viability, ATPlite luminescence, overnight; hits give low values; cells stimulated with P. aeruginosa culture filtrate; hit rate 0.36% among 360,000;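 active = corrected activity change at or below -50% at 5 µM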
EWS-Fli inh = EWS/Fli-driven NR0B1 reporter inhibitors, primary screen, A673 cells, NR0B1 luciferase, luminescence, MLPCN library; viability-normalised; inhibition, % at 12.6 µM; hit rate 0.67% among 350,000; AID 651661, 2012;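 active = mean inhibition of at least 50% after viability correction, with every replicate also passing that limit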;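 also: firefly luciferase signal divided by Alamar Blue viability fluorescence both relative to DMSO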
The depositor's hits bear a star; u = inconclusive; x = no result shown. Most compounds without a hit are left out; they make up all but 2% or so of the library.

SMILES	CF NFkB inh	LGR2 antag	Shn3 inh set2	PAX8 inh HTS	KKLEB cytotox	EWS-Fli inh
COC(=O)C12OCC34C(CC5C(C)=C(O)C(=O)CC5(C)C3C(O)C1O)OC(=O)C(OC(=O)/C=C(\C)C(C)C)C24 (stereo unspecified)	96*	101*	99*	96*	-52*	46
Cc1cccc(N=C2c3cc([N+](=O)[O-])ccc3-c3c2cc([N+](=O)[O-])cc3[N+](=O)[O-])c1	30	5	-21	66*	-16	31
COC(=O)[C@H]1[C@H](CO)[C@H]2Cn3c(ccc(C4=CCCC4)c3=O)[C@@H]1N2CC1CCCCC1	x	-9	x	x	x	-2
COc1ccc(C#Cc2ccc([C@H]3[C@@H](CO)N4CCCCN(C(=O)Cc5cccnc5)C[C@@H]34)cc2)cc1	x	-10	x	4	x	-8
CC(C)CCn1c(=O)c(C(=O)Nc2ccccc2S(N)(=O)=O)c(O)c2ccccc21	-14	x	44	69*	-17	x
O=C(Cc1ccccn1)N1CCCCN2[C@H](C1)[C@@H](c1ccc(Br)cc1)[C@@H]2CO	x	0	x	-7	x	-13
Oc1ccc(-[n+]2c(-c3ccccc3)cc(-c3ccccc3)cc2-c2ccccc2)cc1	40	103*	22	90*	-15	43
COC(=O)[C@@H]1[C@@H](CO)[C@@H]2Cn3c(ccc(C4=CCCC4)c3=O)[C@H]1N2S(=O)(=O)c1cn(C)cn1	x	-4	x	-8	x	5
CC(=O)c1c(C)n(Cc2ccccc2)c2ccc(O)cc12	41	6	4	7	-8	0
CCCCCSc1cc(OC)c(CCNC)cc1OC	-5	x	-16	x	3	x
O=[N+]([O-])c1ccc(-[n+]2c(-c3ccccc3)cc(-c3ccccc3)cc2-c2ccccc2)cc1	-18	11	3	-3	9	1
C=C(C=O)CC1CC(O)[C@]2(C)OC3CC4OC5C[C@]6(C)O[C@]7(C)CCC8OC9C[C@]%10(C)OC%11C(C)=CC(=O)OC%11CC%10OC9C[C@@H](C)C8OC7CC6O[C@]5(C)CC5OC5C4OC3CC2O1 (stereo partly specified)	91*	x	59	x	-70*	x
CCCN1[C@@H]2Cn3c(ccc(-c4ccccc4)c3=O)[C@H]1[C@@H](C(=O)OC)[C@@H]2CO	x	5	x	-1	x	0
Cc1ccc(/C=C2\C(=O)NC(=S)N(c3ccccc3F)C2=O)s1	84*	88*	49	37	-13	x
O=C(Cc1cccnc1)N1CCCCN2[C@H](C1)[C@@H](c1ccc(/C=C/c3ccccc3)cc1)[C@@H]2CO	x	6	x	-10	x	6
COC(=O)[C@@H]1N[C@@H]2c3ccc(C4=CCCC4)c(=O)n3C[C@@H]2[C@H]1CO	x	-60	x	x	x	-2
CC[C@@H](O)C[C@H]1CCC[C@@]2(C[C@@H]3OC(=O)/C=C/[C@@](C)(O)[C@@H](O)[C@H](C)[C@@H](O)[C@H](OC4CCC(N(C)C)C(C)O4)[C@@H](O)[C@](C)(O)CCCCC/C=C/[C@@H]4CC(C)(C)O[C@@]4(O)C[C@H](O2)[C@H]3C)O1 (stereo partly specified)	28	x	90*	u	8	5
C/C=C(\C)C(=O)N[C@@H](c1ccccc1)[C@@H](O)C(=O)O[C@H]1C[C@@]2(O)[C@@H](OC(=O)c3ccccc3)C3[C@](C)(C(=O)[C@H](OC(C)=O)C(=C1C)C2(C)C)[C@@H](O)C[C@H]1OC[C@@]31OC(C)=O (stereo partly specified)	31	x	24	x	-22	58*
O=c1[nH]c2ccccc2n1C1CCN(C(CCc2ccccc2)c2nnnn2-c2ccc3c(c2)OCCO3)CC1 (stereo unspecified)	60*	92*	60	106*	-90*	41
CC[C@@]1(O)C(=O)OCc2c1cc1n(c2=O)Cc2cc3c(NC(=O)CN)cccc3nc2-1	-5	21	27	99*	-34	56*
COC(=O)[C@@H]1[C@@H](CO)[C@@H]2Cn3c(ccc(C4=CCCCC4)c3=O)[C@H]1N2C(=O)CC1CC1	x	2	x	8	x	2
CCCC#Cc1ccc([C@H]2[C@@H](CO)N3CCCCN(C(=O)Cc4ccccn4)C[C@@H]23)cc1	x	-9	x	4	x	-7

Screening data: PubChem, several laboratories
